# Experimental data from PubChem BioAssay AID1159580 (chemical genetic matrix, 2015).
# The campaign covered roughly 5,500 compounds. About 2,000 (36%) were called active. Inconclusive results (about 18%) are left out. This is one part of the list. Unmarked numbers belong to inactive results. No stated cut-off is given here; in the data, active means normalized growth mostly below about 0.91 (no sharp cut-off); inconclusive means no clear call, values can overlap the other calls; inactive means mostly above about 0.92.
# Assay: chemical genetic growth profiling, strain panel (AID 1159580);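 further: tested at 20 µM; growth read once vehicle control cultures reached saturation at 30 °C; 1 = growth at the plate median or of vehicle wells; lower values mean less growth of the strain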
# Conditions: S. cerevisiae deletion strains, growth OD
smiles,measurement,setting,value
Cc1nc(-c2cccnc2)nc(NCc2ccccc2)c1Cl,normalized growth,"locus YAR019C, strain CDC15, active compounds read low",0.943
same,normalized growth,"locus YBL105C, strain PKC1, active compounds read low",0.945
same,normalized growth,"locus YBR135W, strain CKS1, active compounds read low",0.941
same,normalized growth,"locus YBR136W, strain MEC1, active compounds read low",0.919
same,normalized growth,"locus YBR160W, strain CDC28, active compounds read low",0.955
same,normalized growth,"locus YDL017W, strain CDC7, active compounds read low",0.943
same,normalized growth,"locus YDL028C, strain MPS1, active compounds read low",0.926
same,normalized growth,"locus YDL101C, strain DUN1, active compounds read low",0.938
same,normalized growth,"locus YDL108W, strain KIN28, active compounds read low",0.924
same,normalized growth,"locus YDL132W, strain cdc53, active compounds read low",0.939
same,normalized growth,"locus YDL214C, strain PRR2, active compounds read low",0.866
same,normalized growth,"locus YDR052C, strain DBF4, active compounds read low",0.945
same,normalized growth,"locus YDR054C, strain cdc34, active compounds read low",0.933
same,normalized growth,"locus YDR226W, strain ADK1, active compounds read low",0.951
same,normalized growth,"locus YDR477W, strain SNF1, active compounds read low",0.887
same,normalized growth,"locus YER123W, strain YCK3, active compounds read low",0.784
same,normalized growth,"locus YER133W, strain GLC7, active compounds read low",0.853
same,normalized growth,"locus YFL009W, strain cdc4, active compounds read low",0.932
same,normalized growth,"locus YFL029C, strain CAK1, active compounds read low",0.941
same,normalized growth,"locus YFR003C, strain YPI1, active compounds read low",0.943
same,normalized growth,"locus YFR019W, strain FAB1, active compounds read low",0.946
same,normalized growth,"locus YFR028C, strain CDC14, active compounds read low",0.931
same,normalized growth,"locus YGR040W, strain KSS1, active compounds read low",0.841
same,normalized growth,"locus YGR052W, strain FMP48, active compounds read low",0.937
same,normalized growth,"locus YGR092W, strain DBF2, active compounds read low",0.8
same,normalized growth,"locus YHR030C, strain SLT2, active compounds read low",0.936
same,normalized growth,"locus YHR079C, strain IRE1, active compounds read low",0.887
same,normalized growth,"locus YHR082C, strain KSP1, active compounds read low",0.935
same,normalized growth,"locus YHR205W, strain SCH9, active compounds read low",0.886
same,normalized growth,"locus YIL147C, strain SLN1, active compounds read low",0.929
same,normalized growth,"locus YJL095W, strain BCK1, active compounds read low",0.923
same,normalized growth,"locus YJL128C, strain PBS2, active compounds read low",0.907
same,normalized growth,"locus YJL157C, strain FAR1, active compounds read low",0.877
same,normalized growth,"locus YJR016C, strain ILV3, active compounds read low",0.935
same,normalized growth,"locus YJR066W, strain TOR1 (second series), active compounds read low",0.884
same,normalized growth,"locus YJR066W, strain TOR1, active compounds read low",0.922
same,normalized growth,"locus YKL048C, strain ELM1, active compounds read low",0.94
same,normalized growth,"locus YKL067W, strain YNK1, active compounds read low",0.89
same,normalized growth,"locus YKL101W, strain HSL1, active compounds read low",0.892
same,normalized growth,"locus YKL193C, strain SDS22, active compounds read low",0.937
same,normalized growth,"locus YKL203C, strain TOR2, active compounds read low",0.923
same,normalized growth,"locus YLR113W, strain HOG1, active compounds read low",0.846 (active)
same,normalized growth,"locus YLR133W, strain CKI1, active compounds read low",0.913
same,normalized growth,"locus YLR403W, strain SFP1, active compounds read low",0.849
same,normalized growth,"locus YML070W, strain DAK1, active compounds read low",0.847
same,normalized growth,"locus YMR001C, strain CDC5, active compounds read low",0.938
same,normalized growth,"locus YMR205C, strain PFK2 (second series), active compounds read low",0.897
same,normalized growth,"locus YMR277W, strain FCP1, active compounds read low",0.943
same,normalized growth,"locus YNL006W, strain LST8, active compounds read low",0.954
same,normalized growth,"locus YNL020C, strain ARK1, active compounds read low",0.885
same,normalized growth,"locus YNL161W, strain CBK1, active compounds read low",0.952
same,normalized growth,"locus YNL183C, strain NPR1, active compounds read low",0.898
same,normalized growth,"locus YNL207W, strain RIO2, active compounds read low",0.922
same,normalized growth,"locus YNL222W, strain SSU72, active compounds read low",0.942
same,normalized growth,"locus YNL307C, strain MCK1 (second series), active compounds read low",0.899
same,normalized growth,"locus YOL078W, strain AVO1, active compounds read low",0.941
same,normalized growth,"locus YOL136C, strain PFK27, active compounds read low",0.877
same,normalized growth,"locus YOR061W, strain CKA2, active compounds read low",0.89
same,normalized growth,"locus YOR119C, strain RIO1, active compounds read low",0.889
same,normalized growth,"locus YOR231W, strain MKK1, active compounds read low",0.9
same,normalized growth,"locus YOR329C, strain SCD5, active compounds read low",0.948
same,normalized growth,"locus YPL031C, strain PHO85, active compounds read low",0.82
same,normalized growth,"locus YPL153C, strain RAD53, active compounds read low",0.841
same,normalized growth,"locus YPL204W, strain HRR25, active compounds read low",0.856
same,normalized growth,"locus YPL209C, strain IPL1, active compounds read low",0.942
same,normalized growth,"locus YPL256C, strain CLN2, active compounds read low",0.908
same,normalized growth,"locus YPR025C, strain CCL1, active compounds read low",0.951
same,normalized growth,"locus YPR106W, strain ISR1, active compounds read low",0.953
same,normalized growth,"locus YPR111W, strain DBF20, active compounds read low",0.942
same,normalized growth,"strain NNK1, active compounds read low",0.94
same,normalized growth,"strain TSCII, active compounds read low",0.934
